PRMT1 FP inh – inhibitors of human PRMT1. recombinant PRMT1, activity-based probe fluorescence polarization. inhibition, % at 2.79 µM. hit rate 1.3% among 370,000;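 active = inhibition above about 21% made by adding two undisclosed values, limit read from the data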
MBD2 DNA inh – blocks human MBD2 binding to methylated DNA. Q9UBB5. TR-FRET, MBD2 binding to methylated oligonucleotide. inhibition, % at 4.4 µM. AID 686964. hit rate 0.31% among 370,000; in the data active = inhibition above about 13%
UHRF1 MBD2 ctr – UHRF1 methyl-DNA binding inhibition; Q96T88; UHRF1 binding to methylated oligo, TR-FRET; inhibition, % at 4.4 µM; hit rate 0.75% among 370,000; AID 687016; in the data active = inhibition above about 21%;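 note: UHRF1 SRA domain binding a hemimethylated CpG hairpin DNA probe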
rCAG RNA binder – binds r(CAG) RNA repeats; inhibition, % at 3 µM; r(CAG) RNA repeat, TO-PRO-1 dye displacement fluorescence; AID 651821; hit rate 1.3% among 370,000;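 active = inhibition above the plate cutoff, the mean of all test compounds on that plate plus 3 SD, cut at about 35% in these data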;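 note: higher means more dye released from RNA so lower well fluorescence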
LEDGF integ inh – blocks HIV-1 LEDGF/p75-dependent DNA integration; TR-FRET IN-LEDGF/p75 DNA integration, Eu/Cy5; inhibition, % at 3.7 µM; hit rate 0.64% among 370,000;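 active = inhibition above the screen-wide mean plus 3 SD, cut at about 13% in these data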;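 note: signal is the Cy5 over europium emission ratio at 671 and 618 nm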
ABHD5 PLIN5 PPI – blocks binding of human ABHD5 to perilipin-5; hit rate 0.78% among 360,000; inhibition, % at 4 µM; Split G. princeps luciferase complementation, luminescence, 4 h;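 active = inhibition above the mean inhibition across every tested compound plus 3 SD, cut at about 22% in these data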
Target sequence (Q00G26 whole entry, looked up): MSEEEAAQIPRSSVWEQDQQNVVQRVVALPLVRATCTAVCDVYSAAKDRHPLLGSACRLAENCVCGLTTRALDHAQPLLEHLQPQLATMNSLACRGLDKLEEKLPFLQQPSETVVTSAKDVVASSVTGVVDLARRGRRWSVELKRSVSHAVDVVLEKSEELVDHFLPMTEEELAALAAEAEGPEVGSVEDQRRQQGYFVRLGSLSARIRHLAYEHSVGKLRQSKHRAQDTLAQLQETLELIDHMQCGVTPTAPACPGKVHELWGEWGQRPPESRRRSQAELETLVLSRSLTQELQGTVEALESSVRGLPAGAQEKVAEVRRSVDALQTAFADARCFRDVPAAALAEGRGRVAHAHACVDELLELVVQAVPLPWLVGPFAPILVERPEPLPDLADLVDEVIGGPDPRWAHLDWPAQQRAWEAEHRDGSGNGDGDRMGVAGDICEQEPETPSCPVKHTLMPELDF
Target sequence (Q8WTS1 whole entry, looked up): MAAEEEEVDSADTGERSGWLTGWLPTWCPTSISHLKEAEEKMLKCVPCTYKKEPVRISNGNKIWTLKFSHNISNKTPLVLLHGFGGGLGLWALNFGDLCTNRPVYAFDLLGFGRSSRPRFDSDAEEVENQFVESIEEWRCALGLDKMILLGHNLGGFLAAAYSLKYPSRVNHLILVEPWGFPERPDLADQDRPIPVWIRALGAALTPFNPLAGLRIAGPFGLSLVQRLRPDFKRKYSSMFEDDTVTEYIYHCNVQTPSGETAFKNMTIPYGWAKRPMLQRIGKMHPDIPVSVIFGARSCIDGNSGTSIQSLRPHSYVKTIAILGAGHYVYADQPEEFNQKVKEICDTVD
rCAG bind conf – r(CAG) RNA repeat binding, confirmation | hit rate 70% among 4,300 | inhibition, % at 3 µM | TO-PRO-1 dye displacement fluorescence | shares compounds with rCAG RNA binder;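 active = inhibition above a per-plate cutoff, the mean inhibition of sample wells plus 3 SD, cut at about 35% in these data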;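 note: loss of TO-PRO-1 fluorescence as compound displaces dye from 1x1 AA loop RNA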
dCAG dye counter – DNA CAG dye complex inhibition counter-screen | inhibition, % at 3 µM | shares compounds with rCAG RNA binder | hit rate 94% among 4,300 | AID 652068 | d(CAG) DNA oligo TO-PRO-1 dye displacement, fluorescence;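 active = inhibition above its plate's cutoff, the mean test-well inhibition plus 3 SD, cut at about 4.8% in these data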;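 note: hits displace the dye from DNA and so lower well fluorescence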
Of the large screens only hits and unclear results are named; the others gave an inactive call (follow-up assays come after a bar, where shown). In the library only some 4.1% were active in any assay of this set; here they are far more common.

O=C(O)CN1C(=O)/C(=C/c2ccccc2Cl)Oc2ccccc21	rCAG RNA binder 39.4 | rCAG bind conf 35.4 | dCAG dye counter 7.3
O=C(NC1CC1)C1Nc2ccc(OC(F)(F)F)cc2C2C=CCC12 (configuration not stated)	PRMT1 FP inh 22, rCAG RNA binder 43 | rCAG bind conf inactive | dCAG dye counter inactive
Cc1ccc(S(=O)(=O)Nc2c(C(=O)O)[nH]c3ccccc23)cc1C	rCAG RNA binder 46 | rCAG bind conf inactive | dCAG dye counter 11
CC(=O)OC[C@H]1O[C@H](C#Cc2ccc(C(C)(C)C)cc2)C=C[C@H]1OC(=O)Nc1ccccc1	none (no result: ABHD5 PLIN5 PPI)
COc1ccc(C2C3=C(CC(C)(C)CC3=O)Oc3ncn(CCCn4ccnc4)c(=N)c32)cc1 (configuration not stated)	none
COc1cccc(NC(=O)c2cc(-c3ccc(C)o3)nc3ccccc23)c1	none
N#C/C(=N\Nc1ccc(F)cc1)C(=O)C1CC1	none
NC(=O)/C(N=Nc1ccccc1)=N/Nc1ccccc1	none
O=C(O)c1cccc(N2C(=O)C3C4C=CC(C4=C(c4ccccc4)c4ccccc4)C3C2=O)c1 (configuration not stated)	rCAG RNA binder 35 | rCAG bind conf 47 | dCAG dye counter 12
O=C(O)c1cccc(N/N=C(\N=Nc2ccccc2)c2ccccc2)c1	rCAG RNA binder 38 | rCAG bind conf 53 | dCAG dye counter 17
COc1cccc2sc(Nc3nc(-c4ccncc4)cs3)nc12	rCAG RNA binder 38 | rCAG bind conf inactive | dCAG dye counter 14
COc1ccc2c(c1)CN(C)S(=O)(=O)c1ccccc1-2	none
CCCCNC(=O)C[C@@H]1C(=O)N(CCc2ccc(Cl)cc2)/C2=C/CCCCC[C@@]21C(=O)OCC	none (no result: ABHD5 PLIN5 PPI)
O=C(NNC(=S)Nc1cccc2ccccc12)c1cccc(Br)c1	rCAG RNA binder 66 | rCAG bind conf 72 | dCAG dye counter 36
COC1=C[C@H](C(=O)NCc2ccc(OC)cc2)C(C)C(c2ccccc2)CC1=O (some centres not stated)	none (no result: ABHD5 PLIN5 PPI)
C=CCN1C(=O)[C@H](CC(=O)NCCc2ccccc2OC)[C@@]2(C(=O)OCC)CCCC=C12	none (no result: ABHD5 PLIN5 PPI)
COc1ccc2ccccc2c1C1CC(=O)N2CN(Cc3ccco3)CSC2=C1C#N (configuration not stated)	rCAG RNA binder 49 | rCAG bind conf inactive | dCAG dye counter 14
O=C(O)c1ccc(Nc2nc(-c3cc4ccccc4oc3=O)cs2)cc1O	rCAG RNA binder 72 | rCAG bind conf 84 | dCAG dye counter 48
COc1ccccc1NC(=O)c1cc2ccc(O)cc2o/c1=N\O	rCAG RNA binder 46 | rCAG bind conf inactive | dCAG dye counter 7.5
Cn1c(=O)c2c(-c3ccccc3)n(-c3cc(Cl)c([N+](=O)[O-])cc3O)cc2n(C)c1=O	rCAG RNA binder 43 | rCAG bind conf 42 | dCAG dye counter 11
CCOC(=O)C1=C(CC)Nc2ccccc2N/C1=N\S(=O)(=O)c1ccc(C(=O)OCC)cc1	rCAG RNA binder 41 | rCAG bind conf 40 | dCAG dye counter 9.1
CCN(C(=O)CN1CCCCC1)c1c(N)n(Cc2ccccc2)c(=O)[nH]c1=O	none
Cc1ccc(-c2n[nH]c(=S)n2C)cc1	none
CCc1cccc(OCC(=O)Nc2c[nH]c(=O)[nH]c2=O)c1	none
CC1=C(C(=O)N(C)C)CC(CC(=O)NCCc2ccccn2)C(=O)N1Cc1ccc(F)cc1 (configuration not stated)	none
Cc1ccc(NC(=S)C2=C(O)c3ccccc3N(C)S2(=O)=O)cc1	rCAG RNA binder 59 | rCAG bind conf 35 | dCAG dye counter 8.7
CCC(=O)OCCCN1C(=O)CCC12CCC(C)CC2 (configuration not stated)	none (no result: ABHD5 PLIN5 PPI)
C=CCOC(=O)Nc1ccc(Cl)cc1NC(=O)OCC=C	none
COC(=O)c1cc2c(c3c4cc(OC)ccc4n(S(=O)(=O)c4ccc(F)cc4)c13)C(=O)N(C)C2	none (no result: ABHD5 PLIN5 PPI)
CCOc1cccc(N)c1	none (no result: PRMT1 FP inh, MBD2 DNA inh, UHRF1 MBD2 ctr, rCAG RNA binder, LEDGF integ inh)
CC(=NNC(=S)N(Cc1ccccn1)Cc1ccccn1)c1cnccn1	none
O=C(c1cccc(Oc2ccccc2)c1)N1CCC(Oc2cccnc2)CC1	none (no result: ABHD5 PLIN5 PPI)
Cc1cc(Cl)ccc1NC(=O)/N=C1/NC(=O)CS1	none
CC1(C(=O)NS(=O)(=O)c2ccc(Cl)s2)CCN1C(=O)c1ccc(C2CCCCC2)cc1 (configuration not stated)	rCAG RNA binder 65.8 | rCAG bind conf 74.2 | dCAG dye counter 36.5
CC(C)C[C@@H](CN1CCCC1CN1C(=S)NC[C@@H]1Cc1ccccc1)N1C[C@H](Cc2ccccc2)N(CC2CCCCC2)C1=S (some centres not stated)	none
Cc1ccc(NC(=O)CSc2nnc3c(n2)[nH]c2ccccc23)cc1	none
Cc1ccc(S(=O)(=O)N2CCCC2C(=O)N2CCc3ccccc3C2)cc1 (configuration not stated)	none (no result: ABHD5 PLIN5 PPI)
Cc1ccc(-c2csc(NC(=O)CSc3nnc4c(n3)[nH]c3ccccc34)n2)cc1	rCAG RNA binder 35 | rCAG bind conf inactive | dCAG dye counter 18
O=C(Nc1nnc(-c2ccccc2Cl)o1)c1nc2ccccc2s1	rCAG RNA binder 40 | rCAG bind conf 47 | dCAG dye counter 13
CCCC[C@H](C(=O)N(CC)c1ccccc1)[C@@H](O)c1ccc(Cl)cc1	none (no result: ABHD5 PLIN5 PPI)
Cc1ccc([C@H]2C(C(=O)O)=CC[C@@H](c3ccc(C)cc3)N2S(=O)(=O)c2ccc(C)cc2)cc1	rCAG RNA binder 76 | rCAG bind conf 67 | dCAG dye counter 30
Cc1cc(=O)oc2c3c(cc(OCC(=O)NC(Cc4ccc(Cl)cc4)C(=O)O)c12)OC(C)(C)CC3 (configuration not stated)	rCAG RNA binder 46 | rCAG bind conf 53 | dCAG dye counter 17
Cc1ccc(C)c(OCC(=O)Nc2cc(NC(=O)COc3cc(C)ccc3C)cc(C(=O)O)c2)c1	rCAG RNA binder 48.8 | rCAG bind conf 77.3 | dCAG dye counter 41.5
CCOC(=O)C1Nc2ccc(OC(F)(F)F)cc2C2C=CCC12 (configuration not stated)	rCAG RNA binder 40 | rCAG bind conf inactive | dCAG dye counter 6.1
